This is part of a sample that, as a whole, favours compounds with a hit. Of some 83,000 tested, about 20% had one in any assay.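 Each cell line was grown in a 96-well plate and treated with one concentration of compound for 48 hours. Values below 10 were considered active.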 Activity calls are given as the source filed them.
Experiments:
Test in all cases: NCI-60 one-dose screen, 48 h (100 = growth as untreated, 0 = no growth, -100 = all killed)
Settings in all cases: 10 µM unless noted
MOLT-4 leukemia = test system: MOLT-4 leukemia
SR leukemia = test system: SR leukemia
RPMI-8226 leukemia = test system: RPMI-8226 leukemia
OVCAR-8 ovarian = test system: OVCAR-8 ovarian
OVCAR-5 ovarian = test system: OVCAR-5 ovarian
OVCAR-4 ovarian = test system: OVCAR-4 ovarian
SK-OV-3 ovarian = test system: SK-OV-3 ovarian
IGROV1 ovarian = test system: IGROV1 ovarian
OVCAR-3 ovarian = test system: OVCAR-3 ovarian
HS 578T breast = test system: HS 578T breast
NCI/ADR-RES ovarian = test system: NCI/ADR-RES ovarian
T-47D breast = test system: T-47D breast
BT-549 breast = test system: BT-549 breast
MDA-MB-435 melanoma = test system: MDA-MB-435 melanoma
SW-620 colon = test system: SW-620 colon
MCF7 breast = test system: MCF7 breast
HCT-116 colon = test system: HCT-116 colon
HCC-2998 colon = test system: HCC-2998 colon
KM12 colon = test system: KM12 colon

Measured: growth

COC(=O)[C@@H](C)C[C@H](Cc1ccccc1)NC(=O)c1cccc([C@@H](C[C@H](C(C)C)N(C)C(=O)[C@@H](NC(=O)[C@H]2CCCCN2C)C(C)C)OC(C)=O)n1
active: SR leukemia 8.11% | OVCAR-3 ovarian -31.3% | BT-549 breast -12.5% | MDA-MB-435 melanoma -32.2% | HCT-116 colon 2.54% | HCC-2998 colon 2.68% | KM12 colon 7.8%
inactive: MOLT-4 leukemia 11.5% | RPMI-8226 leukemia 22.4% | OVCAR-8 ovarian 11.4% | OVCAR-5 ovarian 35.6% | OVCAR-4 ovarian 38.9% | SK-OV-3 ovarian 28.7% | IGROV1 ovarian 26.8% | HS 578T breast 26.3% | NCI/ADR-RES ovarian 14.6% | T-47D breast 47.1% | SW-620 colon 22% | MCF7 breast 21.3%

CC[C@H](C)[C@H](NC(=O)N[C@@H](C)c1ccccc1)C(=O)N(C)[C@H](C[C@@H](OC(C)=O)c1nc(C(=O)N[C@@H](Cc2ccccc2)C[C@H](C)C(=O)OC)cs1)C(C)C
inactive: MOLT-4 leukemia 21.7% | RPMI-8226 leukemia 16.1% | OVCAR-8 ovarian 11.6% | OVCAR-5 ovarian 17.8% | OVCAR-4 ovarian 37.1% | SK-OV-3 ovarian 36.1% | IGROV1 ovarian 24.1% | NCI/ADR-RES ovarian 50% | T-47D breast 76.7% | BT-549 breast 10.5% | SW-620 colon 16.8% | MCF7 breast 17.5% | HCC-2998 colon 23.7%
active: SR leukemia 3.11% | OVCAR-3 ovarian -36.6% | HS 578T breast 0.903% | MDA-MB-435 melanoma -41.7% | HCT-116 colon 9.92% | KM12 colon 2.6%

COc1ccc(C/C(C)=C(\c2ccc(OCCN3CCOCC3)cc2)c2ccc(OC(=O)Cc3ccccc3)cc2)cc1
active: MOLT-4 leukemia -14.5% | SR leukemia -38.2% | RPMI-8226 leukemia -42.4% | OVCAR-8 ovarian -1.48% | OVCAR-5 ovarian 3.16% | OVCAR-4 ovarian 4% | SK-OV-3 ovarian 0.737% | IGROV1 ovarian 1.9% | OVCAR-3 ovarian -93.4% | HS 578T breast -42.1% | NCI/ADR-RES ovarian 5.39% | T-47D breast -48.5% | BT-549 breast -70.4% | MDA-MB-435 melanoma -58.9% | SW-620 colon -63% | MCF7 breast -53.1% | HCT-116 colon -89.7% | HCC-2998 colon -64.3% | KM12 colon -35.2%

CC(C)CCC(=O)O[C@H]1CC[C@H]2[C@@H]3CCC4=CC(=O)CC[C@]4(C)[C@H]3CC[C@]12C
inactive: MOLT-4 leukemia 96% | SR leukemia 90.7% | RPMI-8226 leukemia 98.6% | OVCAR-8 ovarian 104% | OVCAR-5 ovarian 93% | OVCAR-4 ovarian 103% | SK-OV-3 ovarian 128% | IGROV1 ovarian 96.3% | OVCAR-3 ovarian 97.9% | HS 578T breast 86.9% | NCI/ADR-RES ovarian 99% | T-47D breast 102% | BT-549 breast 104% | MDA-MB-435 melanoma 96.6% | SW-620 colon 94.5% | MCF7 breast 105% | HCT-116 colon 99.8% | HCC-2998 colon 105% | KM12 colon 95.2%

ClCCN(CCCl)c1ccc(OCc2ccccc2)cc1
inactive: MOLT-4 leukemia 11.7% | RPMI-8226 leukemia 64.8% | OVCAR-8 ovarian 55.8% | OVCAR-5 ovarian 89% | OVCAR-4 ovarian 78.7% | SK-OV-3 ovarian 65.2% | IGROV1 ovarian 76.7% | OVCAR-3 ovarian 78% | HS 578T breast 96.6% | NCI/ADR-RES ovarian 56.7% | T-47D breast 68.4% | BT-549 breast 42.7% | MDA-MB-435 melanoma 75% | SW-620 colon 60.9% | MCF7 breast 31.7% | HCT-116 colon 55.9% | HCC-2998 colon 89.1% | KM12 colon 90.5%
active: SR leukemia -8.12%

CC(=O)O[C@H]1CC[C@@]2(C)C(=CC[C@H]3[C@@H]4C[C@@H](N5CC5)[C@H](C(C)=O)[C@@]4(C)CC[C@@H]32)C1
inactive: MOLT-4 leukemia 63.4% | SR leukemia 58.6% | RPMI-8226 leukemia 79.3% | OVCAR-8 ovarian 88.5% | OVCAR-5 ovarian 99.5% | OVCAR-4 ovarian 80.3% | SK-OV-3 ovarian 99.9% | IGROV1 ovarian 86.2% | OVCAR-3 ovarian 109% | HS 578T breast 98% | NCI/ADR-RES ovarian 92.9% | T-47D breast 88.3% | BT-549 breast 100% | MDA-MB-435 melanoma 99.9% | SW-620 colon 89.6% | MCF7 breast 72.8% | HCT-116 colon 85.9% | HCC-2998 colon 106% | KM12 colon 106%

CCCCC1(CCC)C(=O)NC(=S)NC1=O
inactive: MOLT-4 leukemia 96.8% | SR leukemia 126% | RPMI-8226 leukemia 104% | OVCAR-8 ovarian 128% | OVCAR-5 ovarian 102% | OVCAR-4 ovarian 95.9% | SK-OV-3 ovarian 109% | IGROV1 ovarian 87.9% | OVCAR-3 ovarian 93.3% | HS 578T breast 111% | NCI/ADR-RES ovarian 102% | T-47D breast 92.3% | BT-549 breast 107% | MDA-MB-435 melanoma 116% | SW-620 colon 109% | MCF7 breast 95.7% | HCT-116 colon 99.2% | HCC-2998 colon 106% | KM12 colon 109%

Reference: PubChem BioAssay (NCI)
